Source: the supplement of paper PMC3334620
Over roughly 33,000 sequences, “E-score (-0.5 to 0.5)” has its median near -0.021; the highest 2% begin near 0.32. Many of the other results were omitted from the sample, so the highest values are more common in it than they were.

biological target: T1, Zap1 (UniProt P47043); assay: PBM E-score (8-mer binding enrichment) (E-score (-0.5 to 0.5)); higher = stronger / more preferred TF binding; settings: protein concentration: 200 nM; construct: GST-full length
T1 sequence: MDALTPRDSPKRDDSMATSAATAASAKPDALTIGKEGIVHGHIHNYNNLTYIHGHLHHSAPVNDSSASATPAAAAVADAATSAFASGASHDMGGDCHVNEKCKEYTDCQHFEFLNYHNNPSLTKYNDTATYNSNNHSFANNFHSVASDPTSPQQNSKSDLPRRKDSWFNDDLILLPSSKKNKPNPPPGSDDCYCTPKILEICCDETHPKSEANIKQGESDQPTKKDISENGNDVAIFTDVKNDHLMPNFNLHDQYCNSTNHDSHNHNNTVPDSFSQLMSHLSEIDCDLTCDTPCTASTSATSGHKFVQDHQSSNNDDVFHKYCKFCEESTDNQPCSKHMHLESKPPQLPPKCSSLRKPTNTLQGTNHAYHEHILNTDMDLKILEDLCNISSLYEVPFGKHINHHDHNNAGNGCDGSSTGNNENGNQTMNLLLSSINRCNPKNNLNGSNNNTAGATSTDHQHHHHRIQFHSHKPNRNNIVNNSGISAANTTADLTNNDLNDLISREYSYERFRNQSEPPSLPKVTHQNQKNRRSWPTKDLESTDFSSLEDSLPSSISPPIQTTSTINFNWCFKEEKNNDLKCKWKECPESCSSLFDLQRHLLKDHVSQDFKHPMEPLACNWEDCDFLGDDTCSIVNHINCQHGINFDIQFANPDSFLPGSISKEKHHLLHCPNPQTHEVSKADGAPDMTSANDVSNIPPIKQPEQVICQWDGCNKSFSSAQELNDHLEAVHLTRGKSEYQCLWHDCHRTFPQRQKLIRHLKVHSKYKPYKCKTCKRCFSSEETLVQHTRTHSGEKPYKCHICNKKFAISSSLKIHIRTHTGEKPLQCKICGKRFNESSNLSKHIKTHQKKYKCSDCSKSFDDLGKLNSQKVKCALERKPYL
In short: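 Universal all-10-mer Agilent arrays, double-stranded by primer extension on fresh or once-stripped slides, were probed with about 100-200 nM GST-tagged yeast transcription factors made by PURExpress. Fluorescent anti-GST detected bound protein, and masliner normalised the scans. E-scores from the Universal PBM Analysis Suite were given to each ungapped eight-base word pooled with its reverse complement.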

Point of comparison: GAACCGGA, “PBM E-score” value 0.0894. Against it:
- ACCCCTAG — higher, 0.341
- ACCCCTCG — higher, 0.347
- AGCCCTAG — lower, -0.14
- ACCCCTAC — higher, 0.293
- CCCCCTCG — lower, -0.135
- ACCCCTAA — higher, 0.278
- TACCGATA — higher, 0.102
- CCGGTGCG — lower, 0.0015
- AAATCTTG — lower, 0.0159
- GCCAGCAC — lower, -0.171
- CACCCGCA — lower, -0.0495
- AACCCGCA — higher, 0.314
- CAACCGAA — higher, 0.199
- CAACCGCA — higher, 0.106
- TACCCGCA — higher, 0.364
- GAACCGCA — higher, 0.149
- TAACCGAA — higher, 0.319
- TAACCGCA — higher, 0.426
- AAACCGAA — higher, 0.114
- GTACCGCA — higher, 0.383
- ATACCGCA — lower, 0.0517
- CTACCGCA — lower, 0.00616
- GTCCTTTA — higher, 0.132
- CCGCCCAC — lower, 0.0267
- GAAATCGA — lower, -0.0672
- AAACCGGA — lower, 0.00487
- TAACCGGA — higher, 0.364
- AATTCTAC — higher, 0.104
- TATACTAA — lower, 0.0714
- GACAGCGA — lower, -0.275
- CGTTGGCC — lower, -0.138
- GCCGGTTA — higher, 0.33
- GCCGGTGA — higher, 0.0983
- GCCGGTCA — lower, 0.0353
- ACCGGTTA — higher, 0.372
- CCCGGTTA — higher, 0.25
- ACCGGTTG — higher, 0.119
- AGATTGAA — lower, -0.0374
- ATGCTAGG — lower, -0.159
- ACTAAATG — lower, -0.036
- ACCAGCGG — lower, 0.0819
- CAAGATGC — lower, -0.0715
- AGTGGGAA — lower, 0.022
- GTTGAAGA — lower, -0.0696
- AGGTCAGG — higher, 0.141
- AGGTCATA — higher, 0.347
- AGGTCAGA — higher, 0.149
- GGGTCAGA — lower, 0.0808
- ATGTCATA — lower, -0.0263
- CGGTCATA — higher, 0.201
- ATGTCATC — lower, -0.123
- AGGTCATG — higher, 0.416
- CGGTCATC — higher, 0.131
- AGGTCATC — higher, 0.373
- GGGTCATA — higher, 0.432
- AGGTCAAG — higher, 0.277
- TGCTCGAA — lower, -0.0246
- CATAGATC — lower, -0.0935
- ACATCTGG — lower, 0.0376
- CAGTACTG — lower, -0.118
- GAGTCTTA — lower, -0.368
- ACGTAGGA — lower, -0.12
- ACGTCTGC — lower, -0.272
- AGGTCGTG — higher, 0.353
- AGGTCGTC — lower, 0.0799
- AGGTCGTA — higher, 0.189
- AAACCAGA — higher, 0.165
- GGCAACCC — higher, 0.358
- AGCAACCC — higher, 0.239
- GGCAACCA — higher, 0.116
- CGGAACCG — higher, 0.169
- CGCAACCC — higher, 0.379
- CGCAACCA — higher, 0.283
- CGCAACCG — higher, 0.281
- CGGAACCC — higher, 0.326
- AGGAACCC — higher, 0.104
- AGATCGCA — lower, -0.127
- AATTCTTG — lower, -0.0794
- TTACACAA — higher, 0.21
- GAGTGCAA — lower, 0.0286
- AGACCCTC — higher, 0.092
- ATACCCGA — higher, 0.224
- CTACCCGC — higher, 0.244
- ATACCCTC — higher, 0.323
- ATACCCTG — higher, 0.306
